Assay results as given in PubChem BioAssay (EPA / NIEHS).
Active and inactive are the calls of the source. Rule for the calls: active = hit-call score of the fitted dose curve at least 0.9, where 1 is the maximum; inactive = score below 0.9.

Assays:
Conditions in all cases: mRNA level, 48 h; actives raise or lower the signal
[1] = read-out: ABC Transporter (ABCB11), ABCB11 (gene 8647); test: LTEA_HepaRG_ABCB11: Life Technologies and Expression Analysis (LTEA) Assay for ABC Transporter (ABCB11) using HepaRG (AID 2283463)
In short: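 ABCB11 transcript levels quantified by TaqMan qRT-PCR against three housekeeping genes after 48 h chemical exposure of HepaRG cultures. Concentrations up to 100 uM in half-log steps, 0.5% DMSO vehicle; both induction and suppression scored.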

[2] = read-out: ABC Transporter (ABCC2), ABCC2 (gene 1244); test: LTEA_HepaRG_ABCC2: Life Technologies and Expression Analysis (LTEA) Assay for ABC Transporter (ABCC2) using HepaRG (AID 2283464)
In short: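 HepaRG, 48 h post-plating; serum-free induction medium; cpd 8-pt, 100 uM top, half-log, 0.5% DMSO, duplicate, 48 h. Readout: ABCC2 mRNA by qRT-PCR, norm. ACTB/GAPDH/POLR2A. Bidirectional fit vs DMSO baseline.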

[3] = read-out: Broad substrate specificity ATP-binding cassette transporter ABCG2 (Homo sapiens) (UniProt Q9UNQ0); test: LTEA_HepaRG_ABCG2: Life Technologies and Expression Analysis (LTEA) Assay for ABC Transporter (ABCG2) using HepaRG (AID 2283465)
In short: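 ABCG2 transcript was quantified by TaqMan qRT-PCR against three housekeeping genes in HepaRG cells. Cells were treated in duplicate for 48 h across an 8-point half-log series up to 100 uM, with 0.5% DMSO vehicle. Gain or loss versus DMSO was fit.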

[4] = read-out: ATP-citrate lyase (ACLY), ACLY (gene 47); test: LTEA_HepaRG_ACLY: Life Technologies and Expression Analysis (LTEA) Assay for ATP-citrate lyase (ACLY) using HepaRG (AID 2283466)
In short: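 ACLY mRNA quantified by qRT-PCR on Fluidigm arrays against three housekeeping genes, after 48 h chemical treatment of HepaRG cells (top concentration 100 uM, half-log steps, 0.5% DMSO vehicle). Up- or down-regulation fitted relative to DMSO.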

[5] = read-out: Peroxisomal acyl-coenzyme A oxidase 1 (ACOX1) gene, ACOX1 (gene 51); test: LTEA_HepaRG_ACOX1: Life Technologies and Expression Analysis (LTEA) Assay for Peroxisomal acyl-coenzyme A oxidase 1 (ACOX1) gene using HepaRG (AID 2283467)
In short: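 ACOX1 transcript levels were quantified by TaqMan qRT-PCR against three housekeeping genes after 48 h chemical exposure of differentiated human HepaRG cells. Exposure used eight half-log steps topping at 100 uM, 0.5% DMSO vehicle, in duplicate. Bidirectional curve fits were made relative to DMSO.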

[6] = read-out: Alkaline Phosphatase, Placental (ALPP) gene, ALPP (gene 250); test: LTEA_HepaRG_ALPP: Life Technologies and Expression Analysis (LTEA) Assay for Alkaline Phosphatase, Placental (ALPP) gene using HepaRG (AID 2283468);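 for AC50: differentiated human HepaRG liver cells in serum-free induction medium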
In short: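 HepaRG, 48 h plating then 48 h dosing, serum-free induction medium, 0.5% DMSO. 8 conc, half-log, max 100 uM, duplicates. Endpoint: ALPP transcript by qRT-PCR, housekeeping-normalized; gain or loss fitted vs DMSO.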

[7] = read-out: Bcl-2 (BAD) gene, BAD (gene 572); test: LTEA_HepaRG_BAD: Life Technologies and Expression Analysis (LTEA) Assay for Bcl-2 (BAD) gene using HepaRG (AID 2283469)
In short: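 Read-out: qRT-PCR of BAD mRNA, normalized to three housekeeping genes. Human HepaRG cultures got 48 h chemical exposure in 0.5% DMSO, duplicate eight-point half-log series topping at 100 uM. Gain or loss of signal fitted versus DMSO vehicle.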

[8] = read-out: Bcl-2 (BAX) gene, BAX (gene 581); test: LTEA_HepaRG_BAX: Life Technologies and Expression Analysis (LTEA) Assay for Bcl-2 (BAX) gene using HepaRG (AID 2283470)
In short: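 Cells were thawed, plated for 48 h, moved to serum-free induction medium and dosed for 48 h (highest concentration 100 uM, half-log steps, 0.5% DMSO). Total RNA was then analysed for BAX expression by qRT-PCR.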

[9] = read-out: adenosine kinase (ADK) gene, ADK (gene 132); test: LTEA_HepaRG_ADK: Life Technologies and Expression Analysis (LTEA) Assay for adenosine kinase (ADK) gene using HepaRG (AID 2283471)
In short: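 ADK expression quantified by qRT-PCR, normalised to three housekeeping genes, after 48 h exposure of HepaRG cells to eight concentrations (top 100 uM, half-log steps, duplicate, 0.5% DMSO). Up- or down-regulation fitted relative to vehicle.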

[10] = read-out: Alpha-fetoprotein (AFP) gene, AFP (gene 174); test: LTEA_HepaRG_AFP: Life Technologies and Expression Analysis (LTEA) Assay for Alpha-fetoprotein (AFP) gene using HepaRG (AID 2283472)
In short: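 Chemicals were tested on differentiated HepaRG cells for 48 hours at eight concentrations up to 100 uM, with 0.5% DMSO as vehicle. AFP expression was then quantified by qRT-PCR and analyzed for gain or loss relative to DMSO.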

BCL2L11 (gene 10018) = test: LTEA_HepaRG_BCL2L11: Life Technologies and Expression Analysis (LTEA) Assay for Bcl-2 (BCL2L11) gene using HepaRG (AID 2283473)
In short: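 Read-out is BCL2L11 transcript level by qRT-PCR, normalized to three housekeeping genes and fitted bidirectionally against 0.5% DMSO vehicle. HepaRG cells received chemicals for 48 h in serum-free induction medium, 100 uM down in half-log dilutions.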

[11] = read-out: Apolipoprotein A-V (APOA5) gene, APOA5 (gene 116519); test: LTEA_HepaRG_APOA5: Life Technologies and Expression Analysis (LTEA) Assay for Apolipoprotein A-V (APOA5) gene using HepaRG (AID 2283474)
In short: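 Readout is APOA5 transcript level by qRT-PCR on Fluidigm dynamic arrays, normalized to three housekeeping genes. HepaRG cultures received chemicals for 48 h at up to 100 uM (half-log steps, 0.5% DMSO), with gain or loss scored relative to DMSO.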

[12] = read-out: Apoptosis regulator Bcl-2 (Homo sapiens) (UniProt P10415); test: LTEA_HepaRG_BCL2: Life Technologies and Expression Analysis (LTEA) Assay for Bcl-2 gene using HepaRG (AID 2283475)
In short: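 Plated human HepaRG cells are exposed to test chemicals for 48 h across eight concentrations from 100 uM downward in half-log steps (0.5% DMSO). BCL2 expression is then measured by qRT-PCR with housekeeping normalisation and fitted bidirectionally against vehicle.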

[13] = read-out: Bcl-2 (BID) gene, BID (gene 637); test: LTEA_HepaRG_BID: Life Technologies and Expression Analysis (LTEA) Assay for Bcl-2 (BID) gene using HepaRG (AID 2283476)
In short: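 Cells are plated, cultured 48 h, switched to serum-free induction medium, then dosed 48 h (100 uM top, half-log steps, 0.5% DMSO). RNA is isolated and BID expression read by qRT-PCR.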

Caspase-3 (Homo sapiens) = Caspase-3 (Homo sapiens) (UniProt P42574); test: LTEA_HepaRG_CASP3: Life Technologies and Expression Analysis (LTEA) Assay for cysteine-aspartic acid protease (CASP3) using HepaRG (AID 2283477)
Chain of Caspase-3 (Homo sapiens) (P42574 whole entry, looked up): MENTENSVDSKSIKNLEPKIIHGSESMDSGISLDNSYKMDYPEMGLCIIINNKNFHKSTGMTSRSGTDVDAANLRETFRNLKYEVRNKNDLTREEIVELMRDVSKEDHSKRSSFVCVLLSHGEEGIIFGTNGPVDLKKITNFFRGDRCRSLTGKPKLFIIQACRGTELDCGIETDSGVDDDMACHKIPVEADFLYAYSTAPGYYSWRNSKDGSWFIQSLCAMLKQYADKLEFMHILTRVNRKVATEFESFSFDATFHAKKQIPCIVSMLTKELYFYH
In short: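 Read-out is CASP3 mRNA level by TaqMan qRT-PCR in human HepaRG cells after 48 h chemical exposure. Eight half-log concentrations topping at 100 uM were tested in 0.5% DMSO; gain or loss was fitted relative to DMSO.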

[14] = read-out: Cytochrome P450 (CYP24A1), CYP24A1 (gene 1591); test: LTEA_HepaRG_CYP24A1: Life Technologies and Expression Analysis (LTEA) Assay for Cytochrome P450 (CYP24A1) using HepaRG (AID 2283478)
In short: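 HepaRG, 48 h chemical exposure, 8-pt half-log CRC from 100 uM, 0.5% DMSO vehicle, duplicates. Endpoint: CYP24A1 mRNA by Fluidigm TaqMan qRT-PCR, normalized ACTB/GAPDH/POLR2A; gain/loss fit vs DMSO.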

[15] = read-out: Cytochrome P450 (CYP1A2), CYP1A2 (gene 1544); test: LTEA_HepaRG_CYP1A2: Life Technologies and Expression Analysis (LTEA) Assay for Cytochrome P450 (CYP1A2) using HepaRG (AID 2283479)
In short: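 CYP1A2 transcript induction or loss, quantified by Fluidigm qRT-PCR against three housekeeping genes, was fitted bidirectionally against 0.5% DMSO controls. Human HepaRG cells received eight half-log concentrations from 100 uM over 48 h.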

[16] = read-out: cysteine-aspartic acid protease (CASP8), CASP8 (gene 841); test: LTEA_HepaRG_CASP8: Life Technologies and Expression Analysis (LTEA) Assay for cysteine-aspartic acid protease (CASP8) using HepaRG (AID 2283480)
In short: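 CASP8 transcript measured by TaqMan qRT-PCR with ACTB/GAPDH/POLR2A normalization, after 48 h chemical exposure of HepaRG cells in serum-free induction medium. Eight concentrations, top 100 uM, half-log steps, 0.5% DMSO vehicle; fits in both directions versus DMSO.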

[17] = read-out: Cytochrome P450 (CYP2B6), CYP2B6 (gene 1555); test: LTEA_HepaRG_CYP2B6: Life Technologies and Expression Analysis (LTEA) Assay for Cytochrome P450 (CYP2B6) using HepaRG (AID 2283481)
In short: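 HepaRG cells plated 48 h, switched to serum-free induction medium, then dosed 48 h (8 points, half-log from 100 uM, 0.5% DMSO). RNA isolated; CYP2B6 expression measured by qRT-PCR; gain or loss fitted relative to DMSO.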

[18] = read-out: Cytochrome P450 2C19 (Homo sapiens) (UniProt P33261); test: LTEA_HepaRG_CYP2C19: Life Technologies and Expression Analysis (LTEA) Assay for CYP2C19 using HepaRG (AID 2283482)
In short: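 Transcript levels of CYP2C19 were quantified by qRT-PCR after HepaRG cells were treated for 48 hours with test chemicals up to 100 uM (eight half-log concentrations, 0.5% DMSO vehicle). Gain or loss of signal was fitted relative to DMSO.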

Measured: AC50

Chain of Broad substrate specificity ATP-binding cassette transporter ABCG2 (Homo sapiens) (Q9UNQ0 whole entry, looked up): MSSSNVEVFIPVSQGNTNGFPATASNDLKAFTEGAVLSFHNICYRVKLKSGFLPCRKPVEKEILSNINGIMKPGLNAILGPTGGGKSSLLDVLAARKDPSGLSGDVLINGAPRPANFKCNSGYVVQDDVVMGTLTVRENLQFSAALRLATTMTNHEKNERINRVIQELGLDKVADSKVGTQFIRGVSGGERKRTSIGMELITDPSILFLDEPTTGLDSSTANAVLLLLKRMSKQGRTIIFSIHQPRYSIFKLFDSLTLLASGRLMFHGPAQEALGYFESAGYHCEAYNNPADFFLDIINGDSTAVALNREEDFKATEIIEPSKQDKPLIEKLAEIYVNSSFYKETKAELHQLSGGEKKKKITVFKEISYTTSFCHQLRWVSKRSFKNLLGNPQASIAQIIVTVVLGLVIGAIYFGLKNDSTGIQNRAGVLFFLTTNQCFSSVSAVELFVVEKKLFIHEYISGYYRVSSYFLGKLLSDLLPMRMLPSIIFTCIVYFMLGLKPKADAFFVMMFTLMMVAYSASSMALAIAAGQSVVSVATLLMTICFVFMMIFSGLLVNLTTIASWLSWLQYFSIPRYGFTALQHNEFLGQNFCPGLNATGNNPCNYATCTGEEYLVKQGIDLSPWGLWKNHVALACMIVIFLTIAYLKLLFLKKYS
Chain of Cytochrome P450 2C19 (Homo sapiens) (P33261 whole entry, looked up): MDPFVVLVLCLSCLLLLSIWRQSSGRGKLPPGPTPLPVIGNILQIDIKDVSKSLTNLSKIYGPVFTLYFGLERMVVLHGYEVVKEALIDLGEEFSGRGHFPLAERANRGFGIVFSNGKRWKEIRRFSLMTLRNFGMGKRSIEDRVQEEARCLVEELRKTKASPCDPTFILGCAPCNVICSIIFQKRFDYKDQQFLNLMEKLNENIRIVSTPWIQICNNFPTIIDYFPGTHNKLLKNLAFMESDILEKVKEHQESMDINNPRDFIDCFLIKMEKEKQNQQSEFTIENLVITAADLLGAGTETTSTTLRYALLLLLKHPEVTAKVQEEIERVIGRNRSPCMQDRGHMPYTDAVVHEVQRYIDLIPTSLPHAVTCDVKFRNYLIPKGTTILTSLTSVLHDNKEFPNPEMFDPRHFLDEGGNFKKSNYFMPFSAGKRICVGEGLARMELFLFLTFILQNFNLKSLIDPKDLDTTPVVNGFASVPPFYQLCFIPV
Chain of Apoptosis regulator Bcl-2 (Homo sapiens) (P10415 whole entry, looked up): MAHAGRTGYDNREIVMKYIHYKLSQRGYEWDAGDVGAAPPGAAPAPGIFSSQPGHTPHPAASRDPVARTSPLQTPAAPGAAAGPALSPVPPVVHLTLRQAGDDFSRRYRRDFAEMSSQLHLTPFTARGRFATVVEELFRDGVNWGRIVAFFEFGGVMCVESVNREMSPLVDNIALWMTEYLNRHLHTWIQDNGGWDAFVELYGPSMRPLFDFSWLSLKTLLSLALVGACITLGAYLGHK

Cc1ccc(N)cc1O
active: [1] 50 µM | [15] 26.8 µM
inactive: all other assays above

Cc1ccc(O)cc1
not listed: [10] | [14] | [15] | [17] | [18]
inactive: all other assays above

CCCN(C1CCN(C(=O)C2CCNCC2)CC1)[C@@H]1CCc2ccc(OC)cc2C1
active: [1] 70 µM | [2] 76 µM | [3] 35.5 µM | [5] 33.1 µM | [6] 50 µM | [10] 76.2 µM | [11] 77.4 µM | [15] 84.3 µM | [17] 87.9 µM | [18] 86.3 µM
inactive: [4] | [7] | [8] | [9] | BCL2L11 (gene 10018) | [13] | Caspase-3 (Homo sapiens) | [14] | [16]

CCCCCCc1ccc(O)cc1O
inactive: all assays above

CCNc1ccccc1
active: [15] 16.5 µM | [17] 28.3 µM
not listed: [8]
inactive: all other assays above

CCOC(=O)COc1ccc2c(c1)CC(NCC(O)c1cccc(Cl)c1)CC2 (stereo not drawn)
active: [6] 16 µM | [12] 45.8 µM | [17] 0.947 µM
inactive: all other assays above

O=C1CCCCCN1
inactive: all assays above

CC(C)=CCCC(C)=CC=O
active: [17] 50 µM
not listed: [12]
inactive: all other assays above

C1=CCCC=CCCC=CCC1
not listed: [12] | [14]
inactive: all other assays above

C=CC(=C)CCC=C(C)C
active: [15] 27.2 µM
not listed: [8]
inactive: all other assays above

Cn1c(=O)cc(Oc2ccc(F)cc2F)c2cnc(NCC(C)(C)O)nc21
active: [1] 12.7 µM | [6] 20.7 µM | [15] 16 µM | [17] 6.6 µM | [18] 14.6 µM
inactive: all other assays above

O=C(OC[C@H]1O[C@@H](OC(=O)c2cc(O)c(O)c(OC(=O)c3cc(O)c(O)c(O)c3)c2)[C@H](OC(=O)c2cc(O)c(O)c(OC(=O)c3cc(O)c(O)c(O)c3)c2)[C@@H](OC(=O)c2cc(O)c(O)c(OC(=O)c3cc(O)c(O)c(O)c3)c2)[C@@H]1OC(=O)c1cc(O)c(O)c(OC(=O)c2cc(O)c(O)c(O)c2)c1)c1cc(O)c(O)c(OC(=O)c2cc(O)c(O)c(O)c2)c1
active: [1] 7.96 µM | [2] 15.2 µM | [3] 8.88 µM | [6] 3.31 µM | [10] 8.86 µM | BCL2L11 (gene 10018) 15.2 µM | [11] 6.96 µM | [12] 28.4 µM | [13] 7.63 µM | [16] 9.48 µM | [17] 10.2 µM | [18] 15.2 µM
inactive: [4] | [5] | [7] | [9] | Caspase-3 (Homo sapiens) | [14] | [15]
